Laboratory results as given in PubChem BioAssay (EPA / NIEHS).
Results filed as inconclusive are left out. Calls of active or inactive are those of the source. How the source made its calls, unless noted: active means hit-call score of the fitted dose curve at least 0.9, where 1 is the maximum; inactive means score below 0.9.

How the values were obtained:
DIO2 (gene 1734) = assay: CCTE_GLTED_hDIO2: CCTE's human Deiodinase 2 (DIO2) Inhibition Assay, Great Lakes Toxicology and Ecology Division (GLTED) Lab (AID 2284050; active means hit-call score of the fitted dose curve at least 0.9, where 1 is the maximum)
Procedure, shortened: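 Cell-free human DIO2 enzyme was incubated with test chemical for 3 h; iodide liberated from substrate was then quantified by the Sandell-Kolthoff reaction (absorbance), run in triplicate. Loss of signal versus DMSO baseline indicated inhibition.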

[1] = CCTE_Shafer_MEA_dev_bursting_electrodes_number: CCTE's Neural Network Formation Assay for Number of Bursting Electrodes, Shafer Lab (AID 2284043; active means hit-call score of the fitted dose curve at least 0.9, where 1 is the maximum;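 on AC50: potency is for loss of bursting electrodes relative to DMSO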)
Procedure, shortened: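 Primary rat cortical neurons plated on 16-electrode MEA wells, exposed from day 0 with compound renewed at DIV 5 and 9. Electrodes bursting ≥1 burst per 2 min counted on days 5, 7, 9 and 12; trapezoidal AUC across days, fitted for loss versus DMSO.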

[2] = CCTE_Shafer_MEA_dev_per_burst_interspike_interval: CCTE's Neural Network Formation Assay for Burst Interspike Interval, Shafer Lab (AID 2284044);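 further: mean spike spacing inside bursts as AUC over recordings on days 5 7 9 12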;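 on AC50: potency for a decrease of within-burst interspike interval below DMSO level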
Procedure, shortened: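 Mean interspike interval within single-electrode bursts, averaged over bursting electrodes, from rat cortical cultures on MEA plates recorded on days 5, 7, 9 and 12. Continuous compound exposure from plating; trapezoidal AUC fitted downward relative to DMSO.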

[3] = CCTE_Shafer_MEA_dev_burst_duration_mean: CCTE's Neural Network Formation Assay for Mean Burst Duration, Shafer Lab (AID 2284045);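 on AC50: curve fitted for loss meaning shorter burst duration than DMSO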
Procedure, shortened: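 Primary rat cortical neurons on 48-well 16-electrode MEA plates, exposed from day 0 with renewal at DIV 5 and 9; spontaneous activity recorded on days 5, 7, 9, 12. Well-mean burst duration across bursting electrodes, collapsed as trapezoidal AUC; DMSO baseline.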

[4] = CCTE_Shafer_MEA_dev_interburst_interval_mean: CCTE's Neural Network Formation Assay for Mean Interburst Interval, Shafer Lab (AID 2284046);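 further: well-mean interburst interval of bursting electrodes as AUC over four recording days; curve fitted for decrease in interburst interval relative to DMSO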
Procedure, shortened: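 Primary rat cortical neurons on PEI-coated 48-well MEA plates (laminin added with cells at plating) (16 electrodes/well), exposed from plating day 0 with renewal at DIV 5 and 9. Mean inter-burst interval averaged over bursting electrodes, AUC across days 5, 7, 9, 12; DMSO baseline.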

[5] = CCTE_Shafer_MEA_dev_inter_network_spike_interval_mean: CCTE's Neural Network Formation Assay for Mean Inter-network Spike Interval, Shafer Lab (AID 2284047);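 on AC50: potency for a decrease in mean inter-network spike interval below DMSO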
Procedure, shortened: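 Mean time between consecutive network-spike peaks, recorded extracellularly (adaptive spike detection) on DIV 5, 7, 9 and 12, summarized as trapezoidal AUC. Rat cortical cultures on MEAs dosed continuously days 0–12, re-dosed at feeds; loss-of-signal fit relative to DMSO.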

[6] = CCTE_Shafer_MEA_dev_network_spike_number: CCTE's Neural Network Formation Assay for Number of Network Spikes, Shafer Lab (AID 2284048);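 on AC50: fit as a loss of signal meaning fewer network spikes than DMSO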
Procedure, shortened: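 Primary rat cortical neurons on PEI/laminin 48-well MEA plates, dosed from plating day 0 for 12 days, renewed at DIV 5 and 9. Network spike counts recorded DIV 5, 7, 9, 12, collapsed as trapezoidal AUC; DMSO baseline.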

[7] = CCTE_Shafer_MEA_dev_network_spike_peak: CCTE's Neural Network Formation Assay for Mean Number of Electrodes in Network Spike, Shafer Lab (AID 2284049);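 on AC50: fitted for loss of signal meaning fewer electrodes in network spikes than DMSO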
Procedure, shortened: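 Network-spike peak electrode count from recordings on days 5, 7, 9 and 12 was combined as trapezoidal area under the curve. Rat cortical cultures were treated continuously from plating, with compound renewed at each feed (DIV 5, 9); fits versus DMSO.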

[8] = CCTE_Shafer_MEA_dev_spike_duration_mean: CCTE's Neural Network Formation Assay for Mean Spike Duration, Shafer Lab (AID 2284051);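 further: mean network spike duration pooled as area under curve over DIV 5 to 12 recordings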;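 on AC50: potency for a decrease in mean network spike duration versus DMSO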
Procedure, shortened: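 Spontaneous activity was recorded on days 5, 7, 9 and 12 from rat cortical cultures grown on microelectrode arrays and dosed continuously from day 0, with media and compound renewed after the DIV 5 and 9 recordings. Network-spike duration was collapsed by area under the curve.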

[9] = CCTE_Shafer_MEA_dev_network_spike_duration_std: CCTE's Neural Network Formation Assay for Standard Deviation of Network Spike Duration, Shafer Lab (AID 2284052);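 further: hits are decreases in network spike duration SD versus DMSO vehicle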
Procedure, shortened: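 Network spike duration variability was collapsed across recordings on days 5, 7, 9 and 12 by trapezoidal area-under-curve and fitted downward against DMSO. Cultures were rat cortical neurons on PEI-coated MEA plates, dosed continuously from plating, refed with compound DIV 5/9.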

In the case of `CCCCCCCCCCCCCC(=O)O`, the AC50 (DIO2 (gene 1734)) is reported as 100000 nM (active).

In the case of `CCC(=O)/C=C/C1C(C)=CCCC1(C)C` (centres undefined), the AC50 (DIO2 (gene 1734)) is reported as 93100 nM (active).

In the case of `CN(C)C(=N)N=C(N)N`, the outcome [1] is reported as “inactive”, the outcome [2] is reported as “inactive” and the outcome [3] is reported as “inactive”. For the same compound, the outcome [4] was “inactive”, the outcome [5] was “inactive” and the outcome [6] was “inactive”. The outcome [7] was “inactive”, the outcome [8] was “inactive” and the outcome [9] was “inactive”.

In the case of `O=C(Oc1ccccc1)c1ccc(O)cc1`, the AC50 (DIO2 (gene 1734)) is reported as 72200 nM (active).

In the case of `N#Cc1ccc(CC(=NNC(=O)Nc2ccc(OC(F)(F)F)cc2)c2cccc(C(F)(F)F)c2)cc1`, the AC50 [1] is reported as 297 nM (active), the AC50 [2] is reported as 301 nM (active) and the AC50 [3] is reported as 358 nM (active). For the same compound, the AC50 [4] was 63.2 nM (active), the AC50 [5] was 634 nM (active) and the AC50 [6] was 763 nM (active). The AC50 [7] was 1120 nM (active), the AC50 [8] was 685 nM (active) and the AC50 [9] was 525 nM (active).

In the case of `O=Nc1ccc(Nc2ccccc2)cc1`, the AC50 (DIO2 (gene 1734)) is reported as 64200 nM (active).

With `CCCCCCCCCCCCCCCC(=O)OC[C@H](O)[C@H]1OC(=O)C(O)=C1O` the AC50 (DIO2 (gene 1734)) was 27500 nM (active).

In the case of `CCCCCCCCCCCCN`, the outcome (DIO2 (gene 1734)) is reported as “inactive”.

In the case of `c1ccc2c(c1)c1cccc3ccc4cccc2c4c31`, the AC50 [1] is reported as 3330 nM (active), the outcome [2] is reported as “inactive” and the outcome [3] is reported as “inactive”. For the same compound, the outcome [4] was “inactive”, the AC50 [5] was 18600 nM (active) and the outcome [6] was “inactive”. For the same compound, the outcome [7] was “inactive”, the outcome [8] was “inactive” and the outcome [9] was “inactive”.

For `CC(C)=CCCC(C)=CCCC(C)=CCO`, the AC50 (DIO2 (gene 1734)) was 28500 nM (active).
